# According to PubChem BioAssay AID2111 (National Center for Advancing Translational Sciences (NCATS), 2009):
# “And” between values parts separate entries of the source, which are not always exact repeats. Identical values can stand only once. The source made the active and inactive calls. Calls follow the shape of the dose curve; as a rule, active = well fitted curve in either direction with a large enough effect; inconclusive = small, poorly fitted or top-dose-only effect; inactive = no such curve, though single readings can be large or run the other way.
# Target: Lysosomal alpha-glucosidase (Homo sapiens) (UniProt P10253)
# Assay: Confirmation of Inhibitors and Activators of Human alpha-Glucosidase From Spleen Homogenate Using an Alternate Red Fluorescent Susbtrate
# Settings: resorufin-glucoside fluorescence; series mostly up to 62.8 µM
# Text: NIH Chemical Genomics Center [NCGC] NIH Molecular Libraries Probe Production centers Network [MLPCN] MLPCN Grant: 1R03MH084841-01 Assay Submitter (PI): Wei Zheng NCGC Assay Overview: Alpha-glucosidase is responsible for hydrolysis of terminal, non-reducing 1,4-linked alpha-D-glucose residues with release of alpha-D-glucose. It is a lysosomal hydrolase that is required for the degradation of a small percentage (1-3%) of cellular glycogen in human. Deficiency of this enzyme results in glycogen-storage disease type II (GSDII), also referred to as Pompe disease, an autosomal recessive disorder. Structurally normal glycogen is accumulated in lysosomes and cytoplasm in affected patients, primarily in muscle tissues. Excessive glycogen storage within lysosomes may interrupt normal functioning of other organelles and leads to cellular injury. In turn, this leads to enlargement and dysfunction of the entire organ involved (eg, cardiomyopathy and muscle weakness). It has reported that the improper folding and trafficking of alpha-glucosidase resultinged from the genetic mutations may account for a significant number of Pomrope patients. […] We optimized this alpha-glucosidase assay in 1536-well plate format for identifying the novel small molecule inhibitors with the structures other than the sugar analogs in order to develop the new pharmacological chaperones. In particular, this assay is directed towards discovering compounds active in a more natural setting, tissue homogenate, that may have been missed by screens of the purified enzyme under more stringent conditions. This assay attempted to confirm hits from the primary screening using an alternate fluor than the primary screen used.
# NCGC Assay Protocol Summary: This is a fluorogenic enzyme assay with Resorufin-alpha-D-glucopyranoside as the substrate and human spleen homogenate containing alpha-glucosidase as the enzyme preparation. Upon hydrolysis of this fluorogenic substrate, the resulting product, resorufin (which excites at 573 nm and emits at 610 nm) can be detected by a fluorescence plate reader. Data were normalized to the controls for basal activity (without enzyme) and 100% activity (with enzyme). The AC50 values were determined from concentration-response data modeled with the standard Hill equation. Assay buffer: 50 mM citric acid (titrated with potassium phosphate to pH 5.0), 0.01% Tween-20 (pH 5.0 is an optimal condition for this enzyme assay) 1536-well assay protocol for the alpha-glucosidase from human spleen homogenate: (1) Add 2 ul/well spleen homogenate (1 ug) (2) Add 23 nL compounds in DMSO solution. The final titration was 0.5 nM to 58 uM. (3) Add 2 ul of substrate (1 mM final) (4) Incubate at 37 C for 40 min (5) Add 2 ul stop solution (1M NaOH and 1M Glycine mixture, pH 10) (6) Detect the assay plate in a ViewLux plate reader (PerkinElmer) with […]. Keywords: Alpha-glucosidase, Pompe Disease, pharmacological chaperone, chaperone therapy, high throughput screening, alpha-glucosidase inhibitor, MLSMR, MLSCN, NIH Roadmap, qHTS and NCGC
row,Compound,Potency
1,CCCN1CNc2c(c(=O)[nH]c(=S)n2CCc2ccc(OCC)c(OCC)c2)C1,7.94 µM (active)
2,CC(=O)Nc1ccc(S(=O)(=O)N2CCN(c3ccc(C(C)=O)cc3)CC2)cc1,inactive
3,COc1ccc(N2CCN(S(=O)(=O)c3ccc4c(c3)CC(=O)N4)CC2)cc1,6.68 µM [inhibitor] (active)
4,CC(=O)c1ccc(N2CCN(S(=O)(=O)c3ccc4c(c3)CCCC(=O)N4)CC2)cc1,inactive
5,O=c1[nH]cc(CCc2ccccc2)c2ncncc12,inactive
6,CCCN1CNc2c(c(=O)[nH]c(=S)n2CCc2ccc(C)cc2C)C1,11.2 µM (active)
7,CC(=O)c1ccc(N2CCN(C(=O)c3ccc4c(c3)CCC(=O)N4)CC2)cc1,inactive
8,CCCN1CNc2c(c(=O)[nH]c(=S)n2CCc2ccc(C)c(C)c2)C1,7.94 µM (active)
9,CCCCN1C[C@H](O)[C@@H](O)[C@H](O)[C@H]1CO,inactive
10,CCCN1CNc2c(c(=O)[nH]c(=S)n2CCc2ccc(C)cc2)C1,14.1 µM (active)
11,CC(=O)c1ccc(N2CCN(S(=O)(=O)c3ccc4c(c3)CCCN4C(C)=O)CC2)cc1,inactive
12,CC(=O)c1ccc(N2CCN(S(=O)(=O)c3ccc4c(c3)CC(C)N4C(C)=O)CC2)cc1 (stereo not given),inactive
13,COc1ccc(CCc2c[nH]c(=O)c3cncnc23)cc1OC,inactive
14,CC(=O)c1ccc(N2CCN(S(=O)(=O)c3ccc4c(c3)CC(=O)N4)CC2)cc1,1.03 µM [inhibitor] (active) and 943 nM [inhibitor] (active) and 2.06 µM [inhibitor] (active)
15,CC(=O)N1CCN(S(=O)(=O)c2ccc3c(c2)CC(=O)N3)CC1,14.9 µM [inhibitor] (active)
16,CCCN1CNc2c(c(=O)[nH]c(=S)n2CCc2cccc(C)c2C)C1,3.98 µM (active)
17,O=C1Cc2cc(S(=O)(=O)N3CCN(c4ccc(Cl)cc4)CC3)ccc2N1,inactive
18,COc1ccc(CCn2c(=S)[nH]c(=O)c3[nH]cnc32)cc1OC,inactive
19,CCCN1CNc2c(c(=O)[nH]c(=S)n2Cc2ccc(OC)c(OC)c2)C1,5.01 µM (active)
20,Cc1ccc(S(=O)(=O)N2CCN(C(=O)N(c3ccccc3)c3ccccc3)CC2)cc1,inactive

row,Compound,Potency
1,CC(=O)c1ccc(N2CCN(S(=O)(=O)c3ccc4[nH]c(=O)[nH]c4c3)CC2)cc1,inactive
2,CCCN1CNc2c(c(=O)[nH]c(=S)n2CCc2ccccc2C)C1,12.6 µM (active)
3,CCCN1CNc2c(c(=O)[nH]c(=S)n2CCc2ccc(OC)c(OC)c2)C1,8.91 µM (active)
4,CCCN1CNc2c(c(=O)[nH]c(=S)n2CCc2ccc(OC)cc2)C1,25.1 µM (active)
5,CCCN1CNc2c(c(=O)[nH]c(=S)n2CCc2cc(C)ccc2C)C1,8.91 µM (active)
6,COc1cccc(CCn2c(N)cc(=O)[nH]c2=S)c1OC,inactive
7,CCCN1CNc2c(c(=O)[nH]c(=S)n2CCc2cc(OC)ccc2OC)C1,12.6 µM (active)
8,CC(=O)c1ccc(N2CCN(S(=O)(=O)c3ccc4c(c3)C(Cl)(Cl)C(=O)N4)CC2)cc1,20.6 µM [inhibitor] (active) and 32.6 µM [inhibitor] (active)
9,N#Cc1ccc(N2CCN(S(=O)(=O)c3ccc4c(c3)CC(=O)N4)CC2)cc1,1.63 µM [inhibitor] (active)
10,CCCN1CNc2c(c(=O)[nH]c(=S)n2CCc2ccccc2Cl)C1,11.2 µM (active)
11,Clc1ncc(C#Cc2ccccc2)c2ncncc12,inactive
12,CCCN1CNc2c(c(=O)[nH]c(=S)n2CCc2cc(Cl)ccc2Cl)C1,10 µM (active)
13,CCCN1CNc2c(c(=O)[nH]c(=S)n2CCCc2ccccc2)C1,35.5 µM (active)
14,Cc1ccc(N2CCN(S(=O)(=O)c3ccc4c(c3)CC(=O)N4)CC2)cc1,inactive
15,O=S(=O)(c1ccc(Cl)cc1)N1CCN(c2nc(-c3cccs3)nc3ccccc23)CC1,inactive
16,COc1ccc(CCn2c(=S)[nH]c(=O)c3nccnc32)cc1OC,inactive
17,COc1ccc(C#Cc2cnc(Cl)c3cncnc23)cc1OC,inactive
18,CCCN1CNc2c(c(=O)[nH]c(=S)n2CCc2ccc(Cl)cc2)C1,11.2 µM (active)
19,c1csc(-c2nc(NCC3CCCO3)c3ccccc3n2)c1 (stereo not given),inactive
20,COc1ccc(CCn2c3c(c(=O)[nH]c2=S)CN(CC(C)C)CN3)cc1OC,6.31 µM (active)
